Screens from PubChem.
Only some compounds are listed: those with a hit (about 3.1% of all), similar ones and a draw of the others.
TWEAK-Fn14 inh: blocks TWEAK-Fn14 interaction in a reporter cell assay | TWEAK-stimulated Fn14 reporter cells, luciferase luminescence, 8 h | inhibition, % at 10 µM | hit rate 2% among 360,000; in the data active = inhibition above about 50%
LGR2 inh: Drosophila LGR2 receptor signaling inhibition; hit rate 0.35% among 380,000; AID 720647; HEK293 LGR2, CRE-luciferase, bursicon-stimulated, 4 h; inhibition, % at 9.99 µM;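 active = drop in luminescence signal, shown as inhibition above about 50% in the replicate tests, limit read from the data, passing the limit was not always enough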;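 note: agonist challenge used bursicon conditioned medium at about half maximal strength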
TROY NFkB inh: blocks TROY-dependent signaling in reporter cells; Q293 LMP1-TROYcd NF-kB luciferase reporter, 4 h; inhibition, % at 10 µM; hit rate 0.98% among 360,000; AID 1347056;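 active = compounds whose plate-normalised and pattern-corrected inhibition of the luciferase reporter signal at the single screening dose is 50% or more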
PAX8 reporter: inhibitors of PAX8 transcriptional activity in RMG-I cells; RMG-I TPO-luciferase reporter, SteadyGlo, 24 h; inhibition, % at 12.6 µM; hit rate 1.2% among 360,000;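 active = mean replicate inhibition at least 60% with every replicate also reaching 60%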;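 note: luciferase light reporting Pax8 driven TPO promoter activity; plate controls were median of neutral control wells for no effect and mitoxantrone controls for full effect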
EBV LMP1 NFkB: reduces LMP1-driven NF-kappaB luciferase signal; LMP1-induced NF-kappaB luciferase reporter cells, luminescence; inhibition, % at 12.5 µM; hit rate 0.69% among 350,000; AID 504558; in the data active = inhibition above about 41%;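 note: 0% = neutral control wells and 100% = reference inhibitor control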
EWS-Fli block: blocks EWS/Fli oncoprotein-driven transcription; AID 651661; hit rate 0.67% among 350,000; inhibition, % at 12.6 µM; A673 NR0B1-luciferase reporter, viability-normalised;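 active = mean inhibition of at least 50% after viability correction, with every replicate also passing that limit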;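 note: firefly luciferase signal divided by Alamar Blue viability fluorescence both relative to DMSO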
The depositor's hits bear a star; ? = inconclusive; · = not tested or not shown.

SMILES	TWEAK-Fn14 inh	LGR2 inh	TROY NFkB inh	PAX8 reporter	EBV LMP1 NFkB	EWS-Fli block
COc1ccc(-c2cc(=O)oc3cc(OC(C)C(=O)NC4CC4)ccc23)cc1 (stereo not drawn)	-9	-4	-17	·	7	5
Cc1ccc(S(=O)(=O)Nc2ccc3c(c2)C(=O)N([C@H](C)CO)C[C@@H](C)[C@H](CN(C)S(=O)(=O)c2ccc(C)cc2)OCCCC[C@H](C)O3)cc1	·	3	·	84*	·	9
O=C1C(=C2SCCCS2)CC/C1=C\c1ccc(F)cc1	104*	·	86*	·	77*	·
O=C(Nc1nc2ccsc2c(=O)s1)c1ccc(F)cc1Cl	-11	·	-38	-183	-25	-106
C[C@H]1CN([C@@H](C)CO)C(=O)c2c(c3ccccc3n2C)-c2ccccc2CO[C@@H]1CN(C)S(=O)(=O)c1ccc([N+](=O)[O-])cc1	·	3	·	23	·	12
CCN1CCN(c2sc(S(C)(=O)=O)nc2S(=O)(=O)c2ccc(C)cc2)CC1	13	10	6	71*	9	12
O=C(/C=C/c1c(F)cccc1Cl)c1ccc(O)cc1	61*	8	-7	26	-2	7
CCN1CCN(c2c(C=O)c(Cl)nc3ccc(OC)cc23)CC1	56*	7	26	9	6	-9
C[C@H]1CN([C@@H](C)CO)C(=O)c2cc(-c3ccccc3F)cnc2O[C@H]1CN(C)C(=O)CN(C)C	·	-12	·	·	·	-12
COC(=O)c1cc(=O)n(Cc2ccco2)c(=Nc2ccc(F)cc2)s1	56*	·	24	·	7	·
O=C(O)CCC(=O)Nc1ccc(N=Nc2ccccc2)cc1	-18	·	-18	·	-13	·
C[C@@H]1CCCCO[C@@H](CN(C)S(C)(=O)=O)[C@H](C)CN([C@@H](C)CO)C(=O)c2cc(NS(C)(=O)=O)ccc2O1	·	6	·	-23	·	-24
COc1ccc(CN(C)C[C@H]2Oc3ccc(NC(=O)C4CC4)cc3CC(=O)N([C@@H](C)CO)C[C@H]2C)cc1	·	4	·	9	·	-12
Cc1noc(C)c1NC(=O)Nc1cccc2c1O[C@@H](CN(C)Cc1ccc(C(=O)O)cc1)[C@H](C)CN([C@H](C)CO)C2=O	·	7	·	·	·	0
C[C@@H]1CN([C@H](C)CO)C(=O)c2cc(NC(=O)Nc3ccc(F)cc3)ccc2O[C@H]1CN(C)S(=O)(=O)c1ccc(F)cc1	·	12	·	·	·	-7
CC(=NNC(=S)N1CCCCC1)c1cccc(C)n1	-39	3	7	4	69*	4
Cc1ccc(S(=O)(=O)Nc2ccc3c(c2)C(=O)N([C@H](C)CO)C[C@@H](C)[C@H](CN(C)C(=O)Nc2ccc(C(F)(F)F)cc2)OCCCC[C@@H](C)O3)cc1	·	2	·	69*	·	18
C[C@H]1CCCCO[C@H](CN(C)Cc2ccc3c(c2)OCO3)[C@@H](C)CN([C@@H](C)CO)C(=O)c2cc(NS(C)(=O)=O)ccc2O1	·	1	·	-3	·	-4
C[C@@H]1CN([C@H](C)CO)C(=O)c2cc(NC(=O)Nc3ccc(C(F)(F)F)cc3)ccc2O[C@@H]1CN(C)S(=O)(=O)c1ccccc1	·	-3	·	·	·	-4
Cc1csc(NC(=O)c2ccc(OCC3CCCO3)cc2)n1 (stereo not drawn)	69*	?	23	-16	35	33
COc1ccc(NC(=O)Nc2cccc3c2O[C@@H](CN(C)S(=O)(=O)c2ccc(OC)cc2)[C@H](C)CN([C@@H](C)CO)C3=O)cc1	·	-8	·	1	·	6
COc1ccc(C)c2sc(NC(=O)CCS(=O)(=O)c3ccccc3)nc12	16	-2	-1	78*	-7	13
CCOC(=O)c1ccc(NC(=O)c2ccc(C)c(S(=O)(=O)N3CCOCC3)c2)cc1	96*	·	73*	·	19	·
Cc1ccc(-c2ccc3c(c2)O[C@@H](CN(C)C(=O)CC2CC2)[C@@H](C)CN([C@H](C)CO)S3(=O)=O)cc1	·	20	·	22	·	3
CC=Cc1ccc2n(c1=O)C[C@H]1[C@H](CO)[C@@H](C(=O)NCc3ccccc3)[C@@H]2N1S(C)(=O)=O (mixture of isomers)	·	3	·	2	·	-1
SMILES	TWEAK-Fn14 inh	LGR2 inh	TROY NFkB inh	PAX8 reporter	EBV LMP1 NFkB	EWS-Fli block
Cc1ccc(C(=O)Nc2ccc3c(c2)OCCO3)c(C)c1	85*	93*	59*	68*	58*	79*
C[C@@H]1CCCCO[C@H](CN(C)C(=O)CCC(F)(F)F)[C@@H](C)CN([C@H](C)CO)C(=O)c2cc(NC(=O)Nc3ccc4c(c3)OCO4)ccc2O1	·	-4	·	-13	·	-5
CO[C@@H]1CN(C)C(=O)c2ccc(NC(=O)c3cc(C)on3)cc2OC[C@H](C)N(C(=O)C2CC2)C[C@H]1C	·	-18	·	-13	·	-9
CCN(CC)S(=O)(=O)c1ccc(N/N=C/c2cc(OC)ccc2O)nc1	-12	-5	10	68*	46*	8
CC(C)C#Cc1cnc2c(c1)C(=O)N([C@@H](C)CO)C[C@H](C)[C@@H](CN(C)C(=O)c1cnccn1)O2	·	7	·	·	·	-7
Cn1c(CC(=O)Nc2ccc(Cl)c(Cl)c2)nnc1SCC(=O)N1CCN(c2ccccc2)CC1	51*	15	29	·	8	6
O=[N+]([O-])c1ccc2nc(-c3ccc(Cl)cc3)n(OCc3ccccc3)c2c1	35	·	56*	-148	-43	·
Cn1c(=O)c2c(nc(NCc3ccco3)n2C)n(C)c1=O	15	·	8	·	-10	·
CCOC(=O)Cc1c(C)nc2c(-c3ccccc3)cnn2c1C	-21	-84	-51	-103	-17	-49
O=C(NC(=S)Nc1ccc(CN2CCOCC2)cc1)c1ccc2c(c1)OCCO2	-17	-20	17	-29	-12	2
CC1Cc2ccccc2N1C(=O)c1cc2c(=O)n3ccccc3nc2n1C (stereo not drawn)	53*	·	-14	51	0	·
CCCS(=O)(=O)c1nc(S(=O)(=O)c2ccc(C)cc2)c(N2CCN(C)CC2)s1	30	-7	12	-3	-4	12
CCC(C)(C)NC(=O)C(c1ccc(OC)cc1)N(C(=O)CCC(=O)Nc1cc(C)on1)c1ccc(OC)c(OC)c1 (stereo not drawn)	22	8	-7	3	1	2
COc1cc(NC(=O)c2cc3cccc(OC)c3o2)cc(C(=O)Nc2cccc(C(F)(F)F)c2)c1	57*	22	16	92*	13	29
COc1ccc(/C=C2\SC(=S)N(CCCC(=O)N3CCOCC3)C2=O)cc1	95*	-11	-17	-12	17	·
COc1ccc(C=NNC(=S)Nc2ccc(F)cc2)cc1OC	46	50*	78*	31	19	42
O=C(CCCOc1ccc(Cl)cc1Cl)NCCCO	-23	·	0	·	-11	·
CNC[C@H]1Oc2ccc(NC(=O)C3CCCCC3)cc2C(=O)N([C@@H](C)CO)C[C@H]1C	·	-5	·	-23	·	-10
CCOc1ncccc1C(=O)N1CCN(c2cccc(C)c2C)CC1	24	-17	17	63*	4	?
